Most compounds without a hit are left out; they make up all but 11% or so of the library.
hNpr1 antagonist: blocks ANP-stimulated signaling of human Npr1 receptor; HEK293 hNpr1 GloSensor cGMP, ANP-stimulated luminescence; Potency, µM (series often up to 46.3 µM), inactives show top-dose activity change, negative = inhibition, hits mostly inhibitors; 76,000 tested, 1.6% active; AID 1347048; calls by dose curve; further: nearly all actives have a fitted effect of over 60% in size
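Compound pre-incubated 30 min at room temperature on GloSensor-loaded HEK293 cells stably carrying hNpr1 and the pGS-40F cGMP biosensor. Stimulation uses hNppA at 0.1 nM final; luminescence is taken at baseline and 20 min post-agonist.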
3T3 cytotox: NIH 3T3 cell cytotoxicity; 94,000 tested, 4.3% active; Potency, µM (titrated, usually from 96.7 µM), for the others: top-dose activity change, negative = cytotoxicity, most hits filed as inhibitors; NIH 3T3 viability, CellTiter-Glo ATP luminescence, 48-72 h; further: nearly all actives have a fitted effect of over 55% in size
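NIH 3T3 cells at 400 cells/well received 23 nL of compound by pintool and were incubated 48 or 72 h at 37 °C. Viability was read as ATP-coupled CellTiter-Glo luminescence.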
HEK293 tox: cytotoxic compounds in HEK 293 cells | HEK 293 viability, ATP luminescence (CellTiter-Glo), 48-72 h | Potency, µM (titrated, usually from 115 µM), for the others: at the top dose activity change, negative = cytotoxicity, actives largely listed as inhibitors | 94,000 tested, 6.6% active | AID 1345083; further: nearly all actives have a fitted effect of over 60% in size
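HEK 293 seeded at 250 cells/well receive compound via pintool. After 48 or 72 hr at 37 degree Celsius, 5% CO2 and 95% humidity, CellTiter-Glo is dispensed and luminescence read following 10 min at room temperature.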
Luciferase inh: blocks purified firefly luciferase enzyme activity | P08659 | purified P. pyralis luciferase, luminescence, biochemical | Potency, µM (titrated, usually from 115 µM), most hits filed as inhibitors | 76,000 tested, 2.5% active; further: nearly all actives have a fitted effect of over 65% in size
Target sequence (P08659 whole entry, looked up): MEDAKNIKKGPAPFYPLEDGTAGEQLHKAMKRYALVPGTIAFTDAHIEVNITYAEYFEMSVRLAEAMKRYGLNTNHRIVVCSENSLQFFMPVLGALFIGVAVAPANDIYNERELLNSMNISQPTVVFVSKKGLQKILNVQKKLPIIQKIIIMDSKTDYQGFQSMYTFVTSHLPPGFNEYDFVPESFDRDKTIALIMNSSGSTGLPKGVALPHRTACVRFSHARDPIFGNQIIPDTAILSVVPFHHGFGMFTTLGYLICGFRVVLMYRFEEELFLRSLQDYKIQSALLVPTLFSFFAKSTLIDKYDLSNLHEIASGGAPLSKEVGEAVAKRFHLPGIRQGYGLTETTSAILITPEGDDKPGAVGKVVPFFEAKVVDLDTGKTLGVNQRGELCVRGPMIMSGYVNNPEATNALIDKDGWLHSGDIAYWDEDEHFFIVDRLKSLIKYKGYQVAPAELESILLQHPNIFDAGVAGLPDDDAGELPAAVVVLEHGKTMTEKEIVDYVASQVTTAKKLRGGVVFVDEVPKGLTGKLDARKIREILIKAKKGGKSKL
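Purified 10nM P. pyralis luciferase with 10uM D-luciferin and 10uM ATP in 50mM Tris acetate pH 7.5, 10mM Mg acetate, 0.01% Tween-20, 0.05% BSA. qHTS titration; luminescence read by CCD imager.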
An asterisk follows results filed as active; i = inactive; ? = inconclusive; . = no result given; [ ] = dose if it differs, or a comment. Unless noted, the call rests on the fitted dose curve; in most records, active means well fitted curve in the direction sought with a large enough effect; inconclusive means small, poorly fitted or top-dose-only effect, or another doubt; inactive means no such curve, though single readings can be large; an effect the other way counts as inactive or inconclusive. On the % scale 0 is the no-effect control and ±100 the full control effect; potency means the concentration at half of the fitted maximal effect.

SMILES	hNpr1 antagonist	3T3 cytotox	HEK293 tox	Luciferase inh
CN(C)C(=O)N1CCC(C(=O)N2CCCC2c2nc3ccncc3[nH]2)CC1 (stereo not drawn)	.	-6%	-3%	.
O=c1n(-c2ccc(C(F)(F)F)cc2)nc2n1CCN(Cc1ccsc1)C2	.	?	50µM*	.
CC1(C)Cc2c(cnn2-c2ccc(F)cc2)C(NC(=O)c2cc(C3CC3)[nH]n2)C1 (stereo not drawn)	-15%	?	79µM*	i
CCOC(=O)C1(Cc2cccc(OC)c2)CCCN(C(=O)COc2ccccc2)C1 (stereo not drawn)	-2%	-13%	?	35µM*
CCn1nc(C)c(CCN(C)C(=O)Cn2nc3n(c2=O)CCC(N)CC3)c1C (stereo not drawn)	4%	-8%	-4%	i
COc1ccc(Cl)cc1C(=O)N1CCC(Cc2nc(-c3cnccn3)no2)CC1	-2%	?	-14%	i
Cc1ccc(NC(=O)Cn2ccn3nc(-c4ccccc4)c(CO)c3c2=O)c(C)c1	-11%	?	45µM*	i
CC1=C[C@@H](CN(C)CCN(C)C)[C@H](C(C)C)C[C@H]1Cc1nnc(-c2ccccc2)o1	2%[70.6 µM]	28µM*	45µM*	i
COc1ccc(Cl)cc1-c1ccc2c(c1)C(=O)N1C[C@@H](NS(=O)(=O)c3ccc(F)cc3)C[C@H]1C(=O)N2	-28%	?	35µM*	i
Cc1ccc(C2=NC3(CCN(C(=O)c4ccco4)CC3)ON2)cc1	-13%	-16%	-24%	28µM*
COc1ccc(-c2cc(-c3c(C)noc3C)c3cncn3c2)cn1	1%[70.6 µM]	50µM*	?	i
Cc1cc(C)c(S(=O)(=O)N2CCCC(Cn3cc(CO)nn3)C2)c(C)c1 (stereo not drawn)	12%	-27%	-22%	i
CN(C)CCNC(=O)c1nc2nc(-c3ccccc3)c(Nc3ccc(F)cc3)cc2n1C	2%[70.6 µM]	?	56µM*	i
COc1ccc(C(=O)NCCn2ccn3nc(-c4cc(C)ccc4C)cc3c2=O)cc1OC	-19%	?	?	i
Cn1ncc2c(C(=O)N3CCCC3)cc(-c3ccccc3C(F)(F)F)nc21	.	-26%	-28%	.
O=C(N1CCCC(c2nnnn2-c2ccccc2)C1)C1(c2ccccc2)CC1 (stereo not drawn)	.	?	-25%	.
Cc1ccc(CN2CCn3c(nn(-c4ccc([N+](=O)[O-])cc4)c3=O)C2)cc1	?	?	45µM*	i
CN(Cc1cccnc1)C1CN(C(=O)c2ccccc2F)C1	.	i	0%	.
Cc1ccc(NC(=O)Nc2ccc(C)n(CC(=O)NC3CCCCC3)c2=O)cc1	?	?	?	0.4µM*
O=C(C1CCCCc2nnc(-c3ccccc3)n21)N1CCCC1 (stereo not drawn)	.	-9%	2%	.
Cc1cccc(-c2noc(CCC(=O)N3CCC(C)(c4noc(-c5ccncc5)n4)CC3)n2)c1	?	?	?	i
Cc1ccc(NC(=O)N2Cc3[nH]cnc3C[C@H]2c2nc(-c3ccncc3)no2)cc1	-4%[70.6 µM]	2%[174 µM]	i	i
O=C(c1cc(F)ccc1Cl)N1CCC2(CC1)N(c1ccccc1)C(=O)CS2(=O)=O	4%	3%	0%	i
Cn1ncc2c(C(=O)NCCc3ccccc3F)cc(-c3ccc(F)cc3)nc21	.	?	32µM*	.
CN(Cc1cccnc1)c1ccc2ncc(Nc3ccc(F)cc3)n2n1	?	?	79µM*	i
SMILES	hNpr1 antagonist	3T3 cytotox	HEK293 tox	Luciferase inh
Cc1nc(-c2ccccc2)n(CC(=O)Nc2cccc(C#N)c2)c(=O)c1CCO	-21%	?	40µM*	i
O=C(NCc1ccc(F)cc1)C1CCN(Cc2ccccc2-c2ccccc2F)CC1	.	32µM*	32µM*	.
Cc1cc(NC(=O)C2CCN(C(=O)c3ncn4c3COC(c3ccc(F)cc3)C4)CC2)ccc1Cl (stereo not drawn)	-3%	?	-21%	40µM*
CCc1nc2c(c(-c3ccc(O)cc3)n1)CN(Cc1ccsc1)CC2	.	-38%	-15%	.
COCCN1CCN(C[C@@H]2C=C(C)[C@H](Cc3nnc(-c4ccc(OC)cc4)o3)C[C@H]2C(C)C)CC1	0%	40µM*	40µM*	i
O=[S+]([O-])(c1cccs1)N1CCN(c2ccc3nnc(-c4ccccc4)n3n2)CC1	.	-12%	2%	.
CCN1c2cc(C(=O)Nc3ccc(C)cc3Cl)ccc2C(=O)N2CCCCCC21 (stereo not drawn)	-1%	?	50µM*	i
CC1CCN([C@@H]2[C@H](O)[C@H](CO)O[C@@H]2CN(Cc2ccc(F)cc2)Cc2ccc(F)cc2)CC1	-14%	?	?	i

High-throughput results from PubChem BioAssay.
